Assay results taken from PubChem BioAssay AID1259422 (The Scripps Research Institute Molecular Screening Center, 2018).
About 9,300 (1.5%) of roughly 640,000 compounds were called active. Only a selection was taken, and actives are over-represented in it overall. A number with no mark means an inactive call. No stated cut-off is given here; in the data, active means inhibition above about 32%; inactive means the rest.

Assay: TEAD-YAP interaction inhibition, primary screen, TEAD-YAP interaction inhibitor project, luminescence, HEK-TIYL cells (AID 1259422);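 further: 0% = median of test compound wells and 100% = reference inhibitor wells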
Details: TEAD-Gal4/YAP UAS-luciferase luminescence, at 9.12 µM, stronger effect = higher value

Compound	inhibition
COc1cc(C(=O)Nc2ccc(C(=O)O)cc2)c2ccccc2n1	-2.83%
COc1cc(NC(=O)c2ccccc2)c(C(=O)O)cc1OC	7.96%
O=C(COC(=O)CSCc1c[nH]c(=O)[nH]c1=O)Nc1nc(-c2ccccc2)cs1	-38%
CCOC(=O)c1ccc(S(=O)(=O)NNC(=O)CCN2C(C)CCCC2C)cc1 (centres undefined)	4.62%
CCS(=O)(=O)N1CCN(C(=O)c2ccccc2Cl)CC1	-4.13%
OC1CCN(c2ccc(Nc3nccc(-c4cc(N5CCOCC5)cc(C(F)(F)F)c4)n3)cc2)CC1	31.8%
O=C1C(Nc2ccc(O)cc2)=C(n2nnc3ccccc32)C(=O)c2ccccc21	27.1%
CCN(Cc1ccccc1)Cc1ccc([N+](=O)[O-])cc1	10.2%
O=C1C(=O)N(Cc2cccnc2)C(c2cccc(Br)c2)/C1=C(/O)c1ccccc1 (centres undefined)	-12.1%
CC1CCCN(C(=O)Cn2c(=O)oc3ccccc32)C1 (centres undefined)	7.96%
N#Cc1c(NC(=O)/C=C/c2cccc([N+](=O)[O-])c2)sc2c1CCCC2	-1.55%
O=C(CCc1nnc(-c2ccccc2)o1)NCCc1ccccc1Cl	-37.1%
CCOc1cc(/C=C2\SC(=S)NC2=O)cc(Br)c1OC	-5.88%
N#CC1=C(N)Oc2ccc3ccccc3c2C1c1ccc(F)cc1 (centres undefined)	-0.56%
COc1ccc(CCNc2nc(N3CCCC3CO)nc3c2ncn3-c2ccsc2)cc1 (centres undefined)	53.3% (active)
N#C/C=C(/CC(O)(c1nc2ccccc2s1)C(F)(F)F)N1CCCC1 (centres undefined)	2.12%
Oc1ccc(-c2nc(-c3ccccc3Cl)no2)cc1	64.7% (active)
O=[N+]([O-])/C=C/c1ccc2c(ccn2Cc2ccccc2)c1	33.9% (active)
O=C(NNc1ncc([N+](=O)[O-])cc1[N+](=O)[O-])c1ccncc1	6.87%
Cc1csc(NC(=O)CSc2nnc(-c3cccnc3)o2)n1	-34.8%
CCOC(=O)N1CCN(C(=O)CC2C(=O)NCCN2Cc2ccccc2C)CC1 (centres undefined)	4.23%
CCC(C)N1C(=O)C2C(C(=O)Nc3ccc(F)c(Cl)c3)C3C=CC2(O3)C1C(=O)NC1CCCC(C)C1C (centres undefined)	-20.7%
Cc1ccc2nc(-c3cc(NC(=O)c4ccccc4C)ccc3Cl)oc2c1	-11.2%
CCOC(=O)N1CCN(S(=O)(=O)c2ccc(C(=O)Nc3nc(-c4ccccc4)c(C)s3)cc2)CC1	-2.44%

Compound	inhibition
Cc1sc(NC(=O)c2ccc(S(=O)(=O)N(C)c3ccccc3)cc2)c(C#N)c1C	3.35%
COC(=O)C1=C(C)NC(=O)/C1=C\c1cccc(OCc2ccccc2)c1	-0.2%
O=C(NCC1CCCO1)c1ncoc1-c1cccc(Cl)c1 (centres undefined)	-34.8%
COC(=O)c1cc(OC)c(OC)cc1NC(=O)c1cc2ccccc2oc1=O	-9.56%
CS(=O)(=O)c1ccc2nc(NC(=O)CSc3ccccc3)sc2c1	7.95%
O=C(N/N=C/c1ccc2c(c1)OCO2)c1cc(O)c(O)c(O)c1	9.47%
Fc1ccc(CN2CCOCC2)cc1F	-5.29%
COc1cccc(NC(=O)CSc2nnc(-c3ccc(F)cc3)c(-c3ccc(F)cc3)n2)c1	16.5%
CNC(=O)c1ccc(Cl)c([N+](=O)[O-])c1	8.77%
O=C1CC(=O)Nc2cc(S(=O)(=O)N3CCCc4ccccc43)ccc2N1	5.24%
CCN1/C(=C/c2ccc3cc(C)ccc3[n+]2CC)Sc2ccc(-c3ccccc3)cc21	88.8% (active)
N#C/C(=C\c1ccc(-c2ccc(S(N)(=O)=O)cc2)o1)C(N)=O	-6.41%
O=C(O)CCn1c(-c2ccccc2)csc1=Nc1ccccc1	-48.6%
COc1cc(/C=C2/SC(=O)N(C)C2=O)cc(Br)c1OC	-1.8%
CS(=O)(=O)N(CC(O)Cn1c2ccccc2c2ccccc21)c1ccccc1I (centres undefined)	-12.3%
COc1cccc(-c2cnc3c(Nc4ccc(C(N)=O)cc4)nccn23)c1	-21.2%
c1ccc(-n2nnnc2SCc2nc3ccccc3s2)cc1	-47.7%
Cc1ccc(-c2noc(CCC(=O)N(C)c3ccccc3Cl)n2)cc1	13.7%
COc1ccc(Nc2c(-c3ccccc3O)nc3cnccn23)cc1	-0.84%
O=C(NCCCO)/C(=C/c1ccc([N+](=O)[O-])cc1)NC(=O)c1ccco1	1.95%
CCN(CC)C1CCN(C(=O)c2cc(COc3ccc4ncccc4c3)on2)C1 (centres undefined)	14.7%
CCN(CC)c1ccc2cc(-c3csc(-c4nc(-c5cc6ccc(N(CC)CC)cc6oc5=O)cs4)n3)c(=O)oc2c1	4.64%
COc1ccc(/C=C2N=C(/C=C/c3ccc(Cl)cc3Cl)OC\2=O)cc1OC(C)=O	-1.28%
O=[N+]([O-])/C=C\c1ccc(N2CCCCC2)cc1	31.3%

Compound	inhibition
O=S(=O)(c1ccc(F)c(Cl)c1)N1CCC(Cn2cnc3ccccc32)CC1	7.12%
Brc1ccc2ncnc(NCc3cccnc3)c2c1	34.6% (active)
COc1ccc(OC)c(N/C=C(/C#N)c2nc(-c3ccc(OC)c(OC)c3)cs2)c1	0.19%
COc1ccc(-c2cnnn2-c2ccc(-c3csc(N)n3)cc2)cc1	9.88%
COc1cc2cc(C)c3nnc(SCC(=O)NC(C)(C)C)n3c2cc1OC	-7.33%
CCOc1ccc(NCCC(=O)c2ccc3c(c2)OCO3)cc1	6.84%
CCOc1ccc(Cl)cc1S(N)(=O)=O	-4.54%
CC1=C(C(=O)OCCOc2ccccc2)C(c2cccc(Cl)c2Cl)C2=C(CC(c3ccccc3)CC2=O)N1 (centres undefined)	5.89%
CC(=O)N(c1cccc(C)c1)C1SC(=O)N(c2cccc(C)c2)C1=O (centres undefined)	3.53%
C/C(=C\c1ccccc1)C(=O)Nc1ccccc1C(=O)O	36.6% (active)
CC(NC(=O)C(C)(C)C)c1ccc(Br)cc1 (centres undefined)	8.71%
CC(C)C(=O)Nc1ccc(-c2nc3ccccc3o2)cc1	44.5% (active)
Cn1ncc2c(NCc3cccnc3)ncnc21	3.93%
CC(C)n1cnc2c(NCc3nc4ccccc4[nH]3)nc(Cl)nc21	61.8% (active)
CCOC(=O)c1ccc(NC(=O)CSc2nnnn2-c2ccc([N+](=O)[O-])cc2)cc1	-1.87%
Cc1cc(OC2CCN(C(=O)c3ccc4[nH]ncc4c3)CC2)ncc1Cl	6.71%
Cc1ccc(C(=O)Nc2nccs2)cc1C	-7.57%
COc1cccc(CN2CCN(Cc3cn[nH]c3-c3cccc(F)c3)CC2CCO)c1 (centres undefined)	6.95%
O=C(Nc1cccc(O)c1)c1ccc(-c2ccccc2)cc1	83.8% (active)
NS(=O)(=O)c1cccc(N=C2C(=O)Nc3ccc([N+](=O)[O-])cc32)c1	-2.91%
Cc1ccc(Nc2cc(C(=O)O)c3ccccc3n2)cc1	-9.91%
O=C(c1cc(Cl)ccc1[N+](=O)[O-])N1CCCc2ccccc21	10.8%
CCOC(=O)C1=C(NC(=S)NC(=O)c2ccccc2)c2ccccc2CC1(CC)CC	51.5% (active)
O=C(c1nc2ccc(Cl)cn2c1CNCCn1cccn1)N1CCc2ccccc2C1	7.89%

Compound	inhibition
Oc1ccc(/C=N/Nc2ccccc2Cl)c(O)c1O	-1.62%
CC(=O)CN1C(=O)c2ccccc2S1(=O)=O	-8.06%
O=c1oc2ccccc2cc1-c1ccc(Cl)cc1	-27%
O=C1Nc2cc(C(=O)N3CCN(c4ccccn4)CC3)ccc2Nc2ccccc21	11.1%
c1ccc(Cn2cc(-c3cnn4c(NCCCN5CCOCC5)ccnc34)cn2)cc1	-1.52%
O=C(CNC(=O)c1ccco1)N/N=C/c1ccc(O)c(O)c1	3.54%
CCOC(=O)Nc1cc(=O)c2cc(C)ccc2o1	41.8% (active)
Cn1nccc1-c1cc(F)cc(-c2ccnc(Nc3ccc(-n4cnc(N5CCOCC5)n4)cc3)n2)c1	9.9%
CCCS(=O)(=O)N1CCCc2ccc(NC(=O)CC(C)C)cc21	3.52%
O=C(c1cn2c(n1)sc1ccccc12)N1CCCC1	37.1% (active)
COc1ccc(C(=O)Nc2nc(C)cs2)c(OC)n1	89.4% (active)
CCOC(=O)/C(N=Nc1ccc2c(c1)OCCO2)=C(/O)c1ccc([N+](=O)[O-])cc1	88.1% (active)
CCOC(=O)c1sc(NC(=O)c2cccc(Cl)c2)c(C(=O)OCC)c1C	-1.99%
Oc1ccc(CCNc2nc(Nc3ccncn3)nc3c2ncn3Cc2ccc(C(F)(F)F)cc2)cc1	-4.85%
CN1CCN(c2ccc(-c3cc(Nc4ccc(N5CCOCC5)cc4)nc(N)n3)cc2)CC1	64.9% (active)
CCc1c(C(=O)N2CCN(c3cccc(Cl)c3)CC2)[nH]c(C)c1C(C)=O	52.2% (active)
CN(C)CCNc1ccnc2c(-c3cccc(O)c3)cnn12	2.13%
CCC(C)NC(=O)Nc1cccc(Cl)c1C (centres undefined)	-4.8%
Cc1cc(C)cc(OCC(=O)Nc2sc3c(c2C(N)=O)CCCC3)c1	-1.21%
CCOc1ccccc1Nc1nnc(Cc2ccc(OC)cc2)c(=O)[nH]1	3.03%
O=C(/C=C\c1ccccc1)N1CCN(Cc2nnnn2-c2cccc(F)c2)CC1	14.7%
CCN=C1SC(CC(=O)Nc2ccccc2SC)C(=O)N1CC (centres undefined)	-3.27%
